# Results: PubChem BioAssay (EPA / NIEHS)
# Inconclusive results are not listed. Calls of active or inactive are those of the source. How the source made its calls: active means hit-call score of the fitted dose curve at least 0.9, where 1 is the maximum; inconclusive means response in the unintended direction; inactive means score below 0.9.
# Read-out: glucuronosyltransferase (UGT1A1), UGT1A1 (gene 54658)
# Assay: CLD_UGT1A1_48hr: CellzDirect (CLD) Gene Expression Assay for glucuronosyltransferase (UGT1A1) at 48 hours (AID 2283709);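 further: actives increase expression relative to DMSO so potency refers to induction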
# Protocol: CLD_48hr is a cell-based, multiplexed-readout assay that uses hepatocyte, a human liver primary cell, with measurements taken at 48 hours after chemical dosing in a 96-well plate.CLD_UGT1A1_48hr is one of 16 assay component(s) measured or calculated from the CLD_48hr assay. It is designed to make measurements of mRNA induction, a form of inducible reporter, as detected with chemiluminescence signals by Quantitative Nuclease Protection Assay (qNPA) technology.Data from the assay component CLD_UGT1A1_48hr was analyzed at the endpoint, CLD_UGT1A1_48hr, in the positive analysis fitting direction relative to DMSO as the negative control and baseline of activity. Using a type of inducible reporter, gain-of-signal activity can be used to understand changes in the reporter gene as they relate to the gene UGT1A1. Furthermore, this assay endpoint can be referred to as a primary readout. To generalize the intended target to other relatable targets, this assay endpoint is annotated to the transferase intended target family, where subfamily is glucuronosyltransferase.
# Human hepatocyte cultures were treated daily for two consecutive days with fresh dosing solutions containing appropriate concentrations of the 320 ToxCast chemicals (chemical identities were blinded to CellzDirect and other ToxCast collaborators), vehicle control (0.2% DMSO), and positive control inducers as summarized in Table 1. Due to the large number of treatment groups and chemicals examined, the ToxCast chemicals were divided into two groups (spanning two independent cultures of hepatocytes from separate donor preparations (Hu778: ToxCast plates 1 and 2; Hu776: ToxCast plates 3 and 4). Each preparation of human hepatocyte cultures was treated with respective vehicle control, medium only control, set of six positive controls/reference chemicals for the five hepatic receptor pathways, and a subset of eight of the ToxCast chemicals (indoxacarb, pyrithiobac-sodium, norflurazon, cyhalofop-butyl, methomyl, thiram, acetochlor, and propiconazole). These replicate data, coupled with internal replicates designed within the blinded ToxCast chemical library, provided additional data to evaluate interindividual differences between hepatocyte preparations and their potential impact on chemical profiles.Cell morphology and integrity were evaluated using phase-contrast microscopy as an indicator of hepatocyte cell health (Tyson & Green, 1987). Cultures for each treatment group (i.e., media, vehicle [0.2% DMSO], positive control inducers [multiple concentrations], and the ToxCast chemicals [multiple concentrations]) were observed and cell morphology was assessed relative to vehicle control cultures at each harvest time point (0, 6, 24, or 48 h). […] Images were evaluated at the conclusion of the study to assess changes in cell integrity and account for the effects of chemical exposure on uncharacteristic changes in concentration-dependent gene expression profiles. The results from these determinations of apparent cytotoxicity were annotated (yes/no) alongside the corresponding qNPA data for reference.At the conclusion of each treatment period, hepatocyte cultures (96-well) were washed with 1 volume of HBSS, lysed by addition of 25 ul ArrayPlate lysis buffer (HTG, Tucson, AZ), and 70 ul/well of Denaturation Oil, denatured by incubation at 95C for 10 min, and frozen at approximately -70C until analysis by nuclease protection assay (qNPA) (Roberts et al., 2007). For qNPA analysis, cell lysates were thawed at 50C for approximately 30 min, qNPA probes were added, and samples were incubated at 95C for 10 min to begin the detection process by denaturing the target RNA, dissociating the duplexes and secondary structure hybridization. At the conclusion of the hybridization period, S1 nuclease reagent was added to each sample to digest all nonprotected nucleotides at 50C for 60-90 min. […]
SMILES,outcome,AC50
CCCCC(CC)CN1C(=O)C2C3C=CC(C3)C2C1=O (stereo not given),inactive,
CCOC(=O)NCCOc1ccc(Oc2ccccc2)cc1,,20 µM (active)
CCCOC(=O)c1ccc(C(=O)OCCC)nc1,inactive,
COC(=O)CSc1cc(N=c2sc(=O)n3n2CCCC3)c(F)cc1Cl,,5.72 µM (active)
COC(=O)c1ccccc1S(=O)(=O)NC(=O)Nc1nc(OC(F)F)cc(OC(F)F)n1,inactive,
CCCCCCC(C)OC(=O)COc1nc(F)c(Cl)c(N)c1Cl (stereo not given),inactive,
CCN(Cc1c(F)cccc1Cl)c1c([N+](=O)[O-])cc(C(F)(F)F)cc1[N+](=O)[O-],inactive,
O=C(Nc1ccc([N+](=O)[O-])cc1Cl)c1cc(Cl)ccc1O,inactive,
C=CCOC(Cn1ccnc1)c1ccc(Cl)cc1Cl (stereo not given),inactive,
CCCCC(CC)COC(=O)c1ccccc1C(=O)O (stereo not given),inactive,
CCC(C)OC(=O)N1CCCCC1CCO (stereo not given),inactive,
O=C(O)C1(C(=O)Nc2ccc(Cl)cc2Cl)CC1,inactive,
COc1c(Cl)ccc(Cl)c1C(=O)O,inactive,
COC(=O)c1ccc(I)cc1S(=O)(=O)NC(=O)Nc1nc(C)nc(OC)n1,inactive,
c1ccc2[nH]c(-c3cscn3)nc2c1,inactive,
CN(C)C(=O)Nc1ccc(Cl)c(Cl)c1,inactive,
CCN(CC)C(=O)c1cccc(C)c1,inactive,
CCSC(=O)N(CC(C)C)CC(C)C,inactive,
COc1nc(C)nc(NC(=O)NS(=O)(=O)c2ccccc2OCCCl)n1,inactive,
CCOC(=O)[C@H](C)Oc1ccc(Oc2nc3ccc(Cl)cc3o2)cc1,inactive,

SMILES,outcome,AC50
CCCOC(=O)NCCCN(C)C,inactive,
CCCCCOC(=O)COc1cc(N2C(=O)C3=C(CCCC3)C2=O)c(F)cc1Cl,inactive,
COC(=O)c1cccc(C)c1S(=O)(=O)NC(=O)Nc1nc(OCC(F)(F)F)nc(N(C)C)n1,inactive,
CCCN(CCC)C(=O)SCC,inactive,
Oc1ccc(C(c2ccc(O)cc2)C(Cl)(Cl)Cl)cc1,inactive,
CC1(C)C(C=C(Cl)Cl)C1C(=O)OCc1cccc(Oc2ccccc2)c1 (stereo not given),,3.97 µM (active)
CCOC(=O)C(C)Oc1ccc(Oc2nc3ccc(Cl)cc3o2)cc1 (stereo not given),inactive,
CCCCOCCOCCOCc1cc2c(cc1CCC)OCO2,,2.22 µM (active)
CCC(O)=C1C(=O)CC(C(=O)O)CC1=O (stereo not given),inactive,
CCCCOC(=O)[C@@H](C)Oc1ccc(Oc2ccc(C(F)(F)F)cn2)cc1,inactive,
CCOC(=O)C(C)Oc1ccc(Oc2cnc3cc(Cl)ccc3n2)cc1 (stereo not given),inactive,
COCCO,inactive,
COC(=O)c1c(Cl)nn(C)c1S(=O)(=O)NC(=O)Nc1nc(OC)cc(OC)n1,inactive,
CCOC(=O)COc1cc(-n2ncc(C(F)(F)F)c(C)c2=O)c(F)cc1Cl,inactive,
CSC(=O)c1cccc2nnsc12,inactive,
CC(C)(c1ccc(O)cc1)c1ccc(O)cc1,inactive,
COC(=O)c1ccccc1C(=O)O,inactive,
CCCN(CCC)c1c([N+](=O)[O-])cc(C(F)(F)F)c(N)c1[N+](=O)[O-],,3.96 µM (active)
OB(O)O,inactive,
C#CCOC(=O)[C@@H](C)Oc1ccc(Oc2ncc(Cl)cc2F)cc1,inactive,
